# A selection: hits, their analogues and other compounds. The true share with any hit is near 3.8%.
# TIM10 inh – growth inhibitors of TIM10 yeast strain. AID 463195. hit rate 1.4% among 330,000. S. cerevisiae TIM10 strain growth, BacTiter-Glo luminescence, 24 h. inhibition, % at 10 µM;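 active = inhibition of 40% or more at the single tested concentration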;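 note: wild-type TIM10 isogenic control strain grown at permissive 25 °C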
# tim10-1 inh – growth inhibitors of tim10-1 mutant yeast. AID 463190. hit rate 2.2% among 330,000. inhibition, % at 20 µM. S. cerevisiae tim10-1 ts strain growth, BacTiter-Glo, 24 h;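 active = inhibition of at least 40%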;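 note: mutant grown at 25 °C; 0% = DMSO wells with yeast and 100% = wells holding no yeast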
# Beta2AR agonist – human beta-2 adrenergic receptor agonism by FAP. P07550. Am2.2-beta2AR cells, FAP receptor internalization, flow cytometry. response, % (concentration not given with the values). hit rate 0.43% among 340,000;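 active = response above a set limit, near 3 SD of response in nonfluorescent compounds, cut at about 42% in these data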
# Target sequence (P07550 whole entry, looked up): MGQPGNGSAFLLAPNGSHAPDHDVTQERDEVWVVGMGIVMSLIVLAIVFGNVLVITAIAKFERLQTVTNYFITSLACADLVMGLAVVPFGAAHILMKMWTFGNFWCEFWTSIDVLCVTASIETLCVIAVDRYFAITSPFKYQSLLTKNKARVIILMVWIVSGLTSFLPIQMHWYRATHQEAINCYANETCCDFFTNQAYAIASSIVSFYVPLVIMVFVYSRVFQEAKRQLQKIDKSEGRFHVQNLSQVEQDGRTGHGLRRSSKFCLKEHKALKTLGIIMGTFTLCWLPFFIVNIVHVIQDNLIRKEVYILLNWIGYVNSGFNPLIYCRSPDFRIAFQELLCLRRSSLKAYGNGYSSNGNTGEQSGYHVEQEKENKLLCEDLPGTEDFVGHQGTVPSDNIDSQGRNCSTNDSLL
# PfHsp90 yeast 2 – reduces growth (ATP signal) of yeast expressing P. falciparum Hsp90; S. cerevisiae expressing PfHsp90, BacTiter-Glo ATP, 48 h; yeast lacking PDR1 and PDR3 efflux regulators; hit rate 0.32% among 310,000; inhibition, % at 9.4 µM; AID 504621;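 active = every replicate shows inhibition above about 80%, whatever the replicate mean, limit read from the data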;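 note: 0% = DMSO neutral controls and 100% = 20 µM radicicol positive controls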
# tim23-1 inh – tim23-1 yeast growth inhibition; S. cerevisiae tim23-1 growth, BacTiter-Glo luminescence, 24 h; inhibition, % at 20 µM; hit rate 1.3% among 330,000; AID 463212;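 active = growth inhibition of the mutant yeast at or above 50%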;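 note: temperature-sensitive mutant grown at 25 °C; plate controls were DMSO-treated mutant yeast for no effect and medium wells lacking yeast for full effect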
# tim23-1 confirm – confirmation of tim23-1 mutant yeast growth inhibitors; shares compounds with tim23-1 inh; hit rate 83% among 4,400; S. cerevisiae tim23-1 growth, BacTiter-Glo luminescence, 24 h; inhibition, % at 20 µM;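 active = inhibition above about 39% in either of two replicate wells at 20 µM, limit read from the data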;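 note: temperature-sensitive tim23-1 mutant grown at 25 °C; 0% = DMSO wells with yeast and 100% = medium wells without yeast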
# An asterisk follows results filed as active; nt = not tested or not shown.
SMILES,TIM10 inh,tim10-1 inh,Beta2AR agonist,PfHsp90 yeast 2,tim23-1 inh,tim23-1 confirm
Cc1ccc(S(=O)(=O)N[C@@H](Cc2ccccc2)C(=O)CCl)cc1,34,39,53*,-44,69*,48*
O=C(/C=C/c1ccco1)NC(=S)Nc1ccccc1,5,21,3,-14,54*,29
CCCCN1C(C)=CC(=C2C(=O)c3ccccc3C2=O)C=C1C,-12,-29,-18,39,-16,nt
Cc1nnc(SCC(=O)Nc2cc(-c3cc(C)c(C)cc3C)nn2-c2ccccc2)s1,6,24,-5,-23,19,nt
COCC(=O)NNC(=O)c1ccccc1OC,-6,4,-3,-7,-7,nt
Cc1ccc(S(=O)(=O)N2CCN(S(=O)(=O)c3ccccc3Br)CC2)cc1,6,8,-10,1,32,nt
Cc1ccc2nc(NC(=O)COC(=O)c3cccnc3)sc2c1,31,-15,3,nt,53*,60*
Cc1cccc(C)c1NC(=O)CNC(=O)C1CC(=O)N(Cc2ccccc2)C1 (centres undefined),12,-2,3,17,12,nt
CCC(=O)NC(c1ccc(C)cc1)c1cc(Cl)c2cccnc2c1O (centres undefined),-34,27,1,71,54*,58*
CC(C)C1C(c2ccccc2)N(C)C(c2ccccc2)CC1(O)c1ccccc1 (centres undefined),29,19,34,33,42,nt
O=C1ON=C(c2ccccc2)/C1=C/c1ccccc1,14,20,8,1,51*,39*
COC(=O)c1ccc(CN(c2ccc(C(=O)O)c(O)c2)S(=O)(=O)c2ccc(Cl)c([N+](=O)[O-])c2)cc1,nt,nt,19,-18,nt,nt
CC(C)c1ccc(C(C(C(=O)c2ccccc2)N2CCOCC2)N2CCOCC2)cc1 (centres undefined),nt,nt,7,26,nt,nt
O=C(COC(=O)C1CC1)NCc1ccccc1,-6,-7,-4,19,6,nt
NC(=S)N/N=C/c1coc2ccc(F)cc2c1=O,29,9,14,nt,48,nt
O=C(CC1CC2CCC1C2)NC1CCCCCCC1 (centres undefined),3,24,-4,6,30,nt
Oc1ccc2ccccc2c1C=Nc1ccccc1-c1nc2ccccc2[nH]1,15,39,7,5,52*,47*
Cc1ccc(Nc2nc(Cl)nc(NC(C)(C)C)n2)cc1,14,32,11,-17,50*,40*
O=C(NC(=S)Nc1nc2c(s1)CCCC2)c1ccccc1,nt,nt,-13,2,nt,nt
COc1ccc(/C=C2\SC(=Nc3ccccc3OC)NC2=O)cc1,38,34,3,-61,53*,60*
CC(C)CC(=O)Nc1nnc(S(=O)(=O)N2CCc3ccccc32)s1,-15,2,9,-5,-4,nt
O=C1C(=Cc2cccs2)Oc2ccccc21,nt,nt,-1,20,nt,nt
CN1c2ccccc2C(C)(C)C12C=Nc1c(cc(N3CCOCC3)c3ccccc13)O2 (centres undefined),7,24,7,-25,21,nt
O=C(Nc1ccc(F)cc1)c1nc(S(=O)(=O)Cc2ccccc2)ncc1Cl,3,31,7,96*,61*,-126
O=C(Nc1ccc(Cl)c(NC(=O)c2cccs2)c1)c1ccco1,10,27,-2,16,55*,48*
COc1ccc(C2=NN(CC(=O)NCC(OC)OC)C(=O)CC2)cc1,-16,-2,6,13,4,nt
Cc1ccc2nc(N3C(=O)CNC3=S)sc2c1,29,22,16,9,64*,66*
O=C(CCCN1C(=O)/C(=C/c2ccccc2)SC1=S)Nc1cccc(O)c1,33,38,10,4,50*,50*
CCC(C)NC(=O)c1cc2c(=O)n(CC)c3ccccc3c2s1 (centres undefined),13,34,3,-4,52*,49*
Cc1ccc(-c2nc(Nc3cccc(O)c3)c3ccccc3n2)cc1,22,16,11,26,83*,-21

# From PubChem BioAssay
